AC50 and outcome data for 18 compounds are collected here from PubChem BioAssay (EPA / NIEHS).

Each structure is given as a SMILES string. Results filed as inconclusive are left out. Calls of active or inactive are those of the source. The calls were made as follows, unless noted: active = hit-call score of the fitted dose curve at least 0.9, where 1 is the maximum; inactive = score below 0.9.

Experiment [1] is described as follows: ACEA_ER_80hr: ACEA Biosciences xCELLigence Real-Time Cell Analysis on Estrogen Receptor Agonism for Proliferation (AID 2282667; active = hit-call score of the fitted dose curve at least 0.9, where 1 is the maximum). As to conditions: T47D proliferation, impedance (xCELLigence), 80 h. The essentials: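 Impedance readout (RT-CES) of T47D proliferation at 80 h post-dose; gain of signal vs DMSO baseline. Compounds: 8 conc, 1:4 serial, top 100 uM final, ≤0.5% DMSO; biological duplicate.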

Experiment [2] in a line: ATG_CRE_CIS: Attagene CIS-FACTORIAL HepG2 Assay for human cAMP Responsive Element (CRE) binding protein 3 (AID 2282926). As to conditions: HepG2 CRE cis-reporter, Attagene multiplexed mRNA; actives raise or lower the signal. The essentials: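 Readout: fluorescently labelled reporter transcripts resolved by capillary electrophoresis after RT-PCR, taken 24 h post-dosing in transfected HepG2. Endogenous transcription factor activity drives each cis-element reporter; gain or loss of signal fitted relative to DMSO control.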

The target of experiment [3] is CCAAT/enhancer-binding protein beta (Homo sapiens) (UniProt P17676). Briefly: ATG_C_EBP_CIS: Attagene CIS-FACTORIAL HepG2 Assay for human CCAAT/Enhancer Binding Protein (C/EBP) beta (AID 2282927). The settings on record: HepG2 Attagene cis-factorial transcription factor reporter; actives raise or lower the signal. The procedure, abridged: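 HepG2 transiently transfected with multiplexed reporter units under cis-regulatory promoters reporting endogenous C/EBPb activity. After 24 h exposure, reporter mRNA assayed by RT-PCR, fluorescent labelling, HpaI digestion and capillary electrophoresis; bidirectional fitting versus DMSO.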

Experiment [4] is described as follows: ATG_CMV_CIS: Attagene CIS-FACTORIAL HepG2 Assay for human CMV (Internal Marker) (AID 2282928).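 Also: endpoint acts as a background internal control marker rather than a target.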 As to conditions: HepG2 CMV promoter reporter, transcription factor profiling; actives raise or lower the signal. The essentials:
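24 h chemical treatment, HepG2 with transient multi-reporter transfection; RNA → oligo(dT) RT → PCR → 6-FAM extension → HpaI digest → CE fluorescence. Bidirectional fit, DMSO negative control.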

Experiment [5] can be described thus: ATG_DR4_LXR_CIS: Attagene CIS-FACTORIAL HepG2 Assay for human Liver X Receptor (LXR), DR4 submotif (AID 2282929). The settings on record: HepG2 Attagene DR4 cis-reporter, mRNA transcription; actives raise or lower the signal. The procedure, abridged: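 DR4 cis-reporter in HepG2, 24 h exposure. Detection: RT-PCR, 6-FAM labelling, CE fragment analysis. Endpoint fitted bidirectionally, DMSO = baseline.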

In experiment [6] the target is Aryl hydrocarbon receptor (Homo sapiens) (UniProt P35869). Briefly: ATG_Ahr_CIS: Attagene CIS-FACTORIAL HepG2 Assay for human Aryl Hydrocarbon Receptor (Ahr) (AID 2282930). The settings on record: HepG2 AhR cis-factorial reporter transcription; actives raise or lower the signal. The essentials: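 HepG2 cells transiently transfected with cis-element-driven multiplexed reporter units; endogenous AhR activity read as reporter mRNA 24 h after dosing, via RT-PCR, 6-FAM labelling, HpaI digestion and capillary electrophoresis. Bidirectional fit relative to DMSO.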

A short description of experiment [7]: ATG_AP_1_CIS: Attagene CIS-FACTORIAL HepG2 Assay for human Activator Protein 1 (AP-1) (AID 2282931). As to conditions: HepG2 Attagene cis-factorial AP-1 reporter mRNA; actives raise or lower the signal. The essentials:
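Cis-regulated reporter units transiently expressed in HepG2 report endogenous transcription-factor activity. Signal: reporter mRNA at 24 h, via RT-PCR and fluorescent capillary electrophoresis. Endpoint derived by bidirectional fitting, DMSO as negative control.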

A short description of experiment [8]: ATG_AP_2_CIS: Attagene CIS-FACTORIAL HepG2 Assay for human Activator Protein 2 (AP-2) (AID 2282932). As to conditions: HepG2 AP-2 cis-reporter, Attagene transcription factor profiling; actives raise or lower the signal. The essentials: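 Liver-derived HepG2 line, cis-reporter system measuring endogenous factors; 24 h dosing; reporter mRNA detected by fluorescent RT-PCR and capillary electrophoresis.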

A short description of experiment [9]: ATG_BRE_CIS: Attagene CIS-FACTORIAL HepG2 Assay for human Bone Morphogenetic Protein (BMP) Response Element (BRE) (AID 2282933). As to conditions: HepG2 BMP response element reporter, Attagene transcription factor profiling; actives raise or lower the signal. The procedure, abridged: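 After a 24 h chemical treatment, transiently transfected HepG2 cells were lysed for RNA; reporter transcripts were quantified by fluorescent RT-PCR and capillary electrophoresis, normalised to DMSO.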

Experiment [10] concerns the target Retinoic acid receptor alpha (Homo sapiens) (UniProt P10276). Briefly: ATG_DR5_RAR_CIS: Attagene CIS-FACTORIAL HepG2 Assay for human Retinoic Acid Receptor Alpha (RARE), DR5 submotif (AID 2282934).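 As to AC50: reporter responds to endogenous RAR alpha beta and gamma in HepG2 not RARA alone.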 As to conditions: HepG2 Attagene cis-factorial RARE DR5 reporter, mRNA; actives raise or lower the signal. The essentials:
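HepG2 cells transiently transfected with multiplexed reporter units; DR5 cis-element drives reporter through endogenous transcription factors. After 24 h dosing, reporter mRNA quantified by RT-PCR, fluorescent labeling, HpaI digestion and capillary electrophoresis; bidirectional fitting versus DMSO.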

Sequence of Aryl hydrocarbon receptor (Homo sapiens) (P35869 whole entry, looked up): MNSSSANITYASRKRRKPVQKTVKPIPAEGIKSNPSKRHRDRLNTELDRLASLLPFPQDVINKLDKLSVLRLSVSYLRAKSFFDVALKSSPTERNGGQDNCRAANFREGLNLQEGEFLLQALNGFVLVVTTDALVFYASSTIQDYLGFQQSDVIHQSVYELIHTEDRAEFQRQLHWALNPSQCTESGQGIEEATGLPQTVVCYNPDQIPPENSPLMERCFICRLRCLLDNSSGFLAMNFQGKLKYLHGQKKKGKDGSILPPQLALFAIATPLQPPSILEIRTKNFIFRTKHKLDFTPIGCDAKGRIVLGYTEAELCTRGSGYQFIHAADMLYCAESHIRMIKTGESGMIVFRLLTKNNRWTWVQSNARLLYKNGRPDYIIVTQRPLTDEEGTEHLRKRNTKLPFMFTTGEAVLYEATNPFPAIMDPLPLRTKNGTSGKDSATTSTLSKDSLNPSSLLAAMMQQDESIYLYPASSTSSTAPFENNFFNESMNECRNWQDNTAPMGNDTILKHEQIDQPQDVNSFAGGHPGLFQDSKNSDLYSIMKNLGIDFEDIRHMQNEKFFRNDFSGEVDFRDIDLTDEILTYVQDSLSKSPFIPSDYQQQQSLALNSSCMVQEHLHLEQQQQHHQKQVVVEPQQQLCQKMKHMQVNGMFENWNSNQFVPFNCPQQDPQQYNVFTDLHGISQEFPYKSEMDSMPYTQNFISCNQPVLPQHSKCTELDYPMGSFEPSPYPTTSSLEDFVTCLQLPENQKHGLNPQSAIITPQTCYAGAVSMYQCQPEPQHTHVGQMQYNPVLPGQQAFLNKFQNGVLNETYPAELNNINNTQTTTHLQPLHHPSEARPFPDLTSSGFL
Sequence of CCAAT/enhancer-binding protein beta (Homo sapiens) (P17676 whole entry, looked up): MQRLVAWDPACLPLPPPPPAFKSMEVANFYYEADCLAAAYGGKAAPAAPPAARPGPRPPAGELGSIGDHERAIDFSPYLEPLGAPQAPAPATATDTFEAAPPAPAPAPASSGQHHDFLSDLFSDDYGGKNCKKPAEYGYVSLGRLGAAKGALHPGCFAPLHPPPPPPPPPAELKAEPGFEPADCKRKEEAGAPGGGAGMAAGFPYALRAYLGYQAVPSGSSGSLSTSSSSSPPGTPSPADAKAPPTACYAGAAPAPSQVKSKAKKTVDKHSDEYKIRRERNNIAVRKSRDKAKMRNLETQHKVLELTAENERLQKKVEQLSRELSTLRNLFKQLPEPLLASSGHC
Sequence of Retinoic acid receptor alpha (Homo sapiens) (P10276 whole entry, looked up): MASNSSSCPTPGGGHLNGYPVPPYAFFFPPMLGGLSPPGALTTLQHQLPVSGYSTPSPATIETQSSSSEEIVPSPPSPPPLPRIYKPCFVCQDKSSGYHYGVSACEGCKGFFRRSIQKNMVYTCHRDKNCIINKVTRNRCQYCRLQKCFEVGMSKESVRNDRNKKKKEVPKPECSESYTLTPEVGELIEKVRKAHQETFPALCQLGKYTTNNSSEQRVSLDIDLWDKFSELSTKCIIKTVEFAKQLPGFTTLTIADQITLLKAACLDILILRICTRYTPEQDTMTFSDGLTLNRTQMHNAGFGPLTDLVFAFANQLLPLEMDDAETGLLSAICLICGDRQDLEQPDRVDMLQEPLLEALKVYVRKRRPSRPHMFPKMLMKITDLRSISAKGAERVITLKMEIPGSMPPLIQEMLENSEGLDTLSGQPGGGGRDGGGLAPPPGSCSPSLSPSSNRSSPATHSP

Broadly, the AC50 is the midpoint of the concentration-response curve, whichever way the signal moves. With `CC(CCC(=O)O)(c1ccc(O)cc1)c1ccc(O)cc1`, the AC50 in experiment [1] is 13.4 µM (active). The outcome in [2], in experiment [3], in [4], in [5], in experiment [6] and in experiment [7] was inactive. Further, the compound was called inactive in experiment [8], in [9] and in experiment [10].

On to `CCCCNC(=S)NCCCC`, for which the compound was classed as inactive in experiment [1], in [2], in [3], in experiment [4], in [5] and in [6]. Also, the result in experiment [7], in experiment [8], in experiment [9] and in experiment [10] was inactive.

With `Cc1ccccc1CCO`, the compound was classed as inactive in [1], in experiment [2], in experiment [3], in experiment [4], in experiment [5] and in experiment [6]. Moreover, the call in experiment [7], in experiment [8], in experiment [9] and in experiment [10] was inactive.

For `CCOc1ccc(NC(N)=O)cc1`, the call in [1], in experiment [2], in experiment [3], in experiment [4], in [5] and in experiment [6] was inactive. Further, the call in [7], in [8], in [9] and in experiment [10] was inactive.

For the compound `c1ccc(Nc2cccc3ccccc23)cc1`, the compound was classed as inactive in [1], in experiment [5], in experiment [6] and in experiment [8]. The half-maximal activity concentration (AC50) in experiment [2] was 48.3 µM (active); in [3], 45.7 µM (active); in [4], 33.4 µM (active); in [7] it was 53.7 µM (active); in experiment [9], 49.2 µM (active); in experiment [10] it was 33.4 µM (active).

For the compound `C=Cc1cccc(C)c1`, the compound was called inactive in experiment [1], in experiment [2], in [3], in experiment [4], in experiment [5] and in [6]. Moreover, the compound was classed as inactive in experiment [8], in experiment [9] and in experiment [10]. For the same compound, in experiment [7], the AC50 is 31.9 µM (active).

On to `Clc1cc(Cl)c(Cl)c(Cl)c1Cl`, for which the call in experiment [1], in experiment [2], in experiment [3], in [5], in experiment [6] and in experiment [7] was inactive. Also, the result in experiment [8], in experiment [9] and in [10] was inactive. Moreover, the AC50 in [4] is 50.7 µM (active).

Regarding `C=CC(C)(CCC=C(C)C)OC(=O)C=Cc1ccccc1` (centres undefined), the compound was called inactive in experiment [1], in experiment [2], in experiment [3], in [6], in experiment [8] and in experiment [9]. Moreover, the compound was called inactive in [10]. Further, the AC50 is 84.2 µM (active) in experiment [4], 27.1 µM (active) in [5] and 100 µM (active) in experiment [7].

Consider `CC(C)C(=O)OCCOc1ccccc1`, for which the compound was classed as inactive in experiment [1], in experiment [2], in [3], in experiment [4], in experiment [5] and in [6]. Also, the compound was called inactive in experiment [7], in experiment [8], in experiment [9] and in [10].

Consider `CC=C(C)C(C)=O`, for which the result in experiment [1], in [2], in experiment [3], in experiment [4], in experiment [5] and in experiment [6] was inactive. The result in experiment [7], in experiment [8] and in experiment [9] was inactive. Besides, the AC50 in experiment [10] was 43 µM (active).

Turning to `C=CC(=O)OCCCCCCCCCC`, the result in [1], in [2], in [3], in experiment [4], in [5] and in experiment [6] was inactive. Also, the compound was called inactive in [7], in [8] and in experiment [9]. For the same compound, the AC50 in experiment [10] was 46 µM (active).

Consider `C=CCOC(=O)c1ccc(C(=O)OCC=C)c(C(=O)OCC=C)c1`, for which the outcome in experiment [1], in experiment [2], in [3], in experiment [4], in [5] and in experiment [6] was inactive. In addition, the call in [7], in experiment [8], in [9] and in experiment [10] was inactive.

`CCC[Si](OC)(OC)OC`: the result in experiment [1], in [2], in experiment [3], in [4], in experiment [5] and in experiment [6] was inactive. Also, the compound was classed as inactive in experiment [7], in experiment [8], in [9] and in [10].

With `C=CC(=O)OCC(C)OCC(C)OCC(C)OC(=O)C=C` (centres undefined), the call in experiment [1], in experiment [2], in experiment [3], in experiment [6], in experiment [8] and in experiment [9] was inactive. Moreover, in experiment [10], the compound was classed as inactive. Besides, the AC50 in experiment [4] was 77.1 µM (active); in experiment [5], 68.8 µM (active); in experiment [7] it was 73.4 µM (active).

Turning to `O=C(Cl)c1ccc(C(=O)Cl)cc1`, the outcome in experiment [1], in [2], in experiment [3], in [4], in experiment [5] and in experiment [6] was inactive. Moreover, the compound was called inactive in experiment [7], in experiment [8] and in [10].

In the case of `C=CC(=O)NC(C)(C)C`, the compound was called inactive in experiment [1], in [2], in [3], in experiment [5], in [6] and in [7]. Besides, the outcome in experiment [8] and in experiment [9] was inactive. Further, the AC50 in [4] was 48.7 µM (active); in [10], 27.2 µM (active).

For the compound `CC(=O)OCc1ccccc1`, the result in [1], in experiment [2], in experiment [3], in experiment [4], in experiment [5] and in experiment [6] was inactive. For the same compound, the outcome in [7], in [8], in experiment [9] and in experiment [10] was inactive.

For the compound `CC(C)=CCCC(C)=CC#N`, the result in experiment [1], in experiment [2], in experiment [3], in [4], in experiment [5] and in [6] was inactive. Also, the result in [7], in experiment [8], in experiment [9] and in [10] was inactive.
